Eight molecules from PubChem BioAssay (NCI) can be followed below.

The assay in a line: NCI Yeast Anticancer Drug Screen. Data for the mlh1 strain (AID 171).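 Further: 0% = growth of vehicle-treated control cultures of the same strain.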 The settings on record: S. cerevisiae mlh1 strain growth inhibition, active compounds read high. As to the method: Growth inhibition of yeast strains with defined genetic alterations is measured as a screen for potential anti-cancer activity. Selected strains with alterations in DNA damage repair or cell cycle control were exposed to compounds and growth inhibition was measured relative to vehicle treated controls. The strain used in this assay is mlh1

Each structure is given as a SMILES string. This is part of a sample that, as a whole, favours compounds with a hit. Of some 79,000 tested, about 15% had one in any assay. A number with no mark means an inactive call. Active and inactive are the calls of the source. No stated cut-off is given here; in the data, active means growth inhibition above about 70%; inactive means the rest.

In the case of `CC(C)C1=CC2=C[C@H](O)[C@H]3C(C)(C)CCC[C@]3(C)C2=C(O)C1=O`, the growth inhibition is, setting by setting: (at 1.2 µM) -13%; (at 3.7 µM) 23%; (at 11.0 µM) 99% (active); (at 33.0 µM) 99% (active); (at 100.0 µM) 94% (active).
Take `FC(F)(F)c1nc2nc(Cl)c(Cl)nc2n1CCCN1CCOCC1`: the growth inhibition is, setting by setting: (at 1.2 µM) 1%; (at 3.7 µM) 6%; (at 11.0 µM) 14%; (at 33.0 µM) 38%; (at 100.0 µM) 35%.
As for `O=C(c1ccc(Cl)cc1)C1OC12C(=O)Nc1ccccc12` (stereo not given), the growth inhibition was 8% (at 1.2 µM); 99% (active) (at 3.7 µM); 99% (active) (at 11.0 µM); 99% (active) (at 33.0 µM); 99% (active) (at 100.0 µM).
As to `Nc1ccn(C2OC(CO)C3[O][Sn]([c]4ccccc4)([c]4ccccc4)[O]C32)c(=O)n1` (stereo not given), the growth inhibition reads like this: (at 1.2 µM) -1%; (at 3.7 µM) 0%; (at 11.0 µM) 6%; (at 33.0 µM) 33%; (at 100.0 µM) 70% (active).
In the case of `Cc1c(C(=O)C(=O)c2ccccc2)c(C)c(C(=O)C(=O)c2ccccc2)c(C)c1C(=O)C(=O)c1ccccc1`, the growth inhibition is 1% (at 1.2 µM); 1% (at 3.7 µM); 1% (at 11.0 µM); -3% (at 33.0 µM); -8% (at 100.0 µM).
Consider `CC(/C=C/c1ccc(Cl)cc1)=N\NC(=S)NCC(C)C`, for which the growth inhibition is -3% (at 1.2 µM); -5% (at 3.7 µM); -3% (at 11.0 µM); 7% (at 33.0 µM); 36% (at 100.0 µM).
In the case of `O=C1c2ccccc2C(=O)c2cc(CBr)ccc21`, the growth inhibition (at 1.2 µM) is 2%; the growth inhibition (at 3.7 µM) is 9%; the growth inhibition (at 11.0 µM) is 17%; the growth inhibition (at 33.0 µM) is 40%; the growth inhibition (at 100.0 µM) was 85% (active).
The like results for `O=[N+]([O-])c1cccc2nc3ccccc3c(NCCCN3CCOCC3)c12` were, in that order, 16%, 54%, 94% (active), 98% (active) and 99% (active).
